# Measurements: PubChem BioAssay (NCI)
# The panel holds about 83,000 compounds, 20% with a hit somewhere; the sample as a whole holds those more often.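 Growth was measured after 48 h exposure to one concentration of compound in 96-well plates. Values under 10 count as active.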 Unmarked numbers belong to inactive results. Activity calls are given as the source filed them.
# Tested on: HCT-15 colon
# Assay: NCI-60 one-dose screen, 48 h (100 = growth as untreated, 0 = no growth, -100 = all killed)
# Settings: 10 µM unless noted
row,Compound,growth
1,CCS(=O)(=O)Nc1cccc(Nc2c3cccc(C)c3nc3c(C)cccc23)c1OC,11.1%
2,Cc1nn(-c2ccccc2)c2nc3c(nc12)C1=NCCN1C(c1ccc(Cl)cc1)N3 (centres undefined),66.4%
3,O=C(Nc1cccc(C2=NCCN2)c1)c1ccc(N=Nc2ccc(C(=O)Nc3cccc(C4=NCCN4)c3)cc2)cc1,82.2%
4,COC(=O)[C@@H](Cc1c[nH]c2ccccc12)NC(=O)/C=C/c1ccccc1,13.7%
5,CCOC(=O)C(CCCCC(NC(C)=O)(C(=O)OCC)C(=O)OCC)(NC(C)=O)C(=O)OCC,106%
6,COc1ccc(-c2cc(-c3cc4ccccc4oc3=O)n(-c3ccccc3)n2)cc1,103%
7,CC(C)N(C(=S)SSC(=S)N(C(C)C)C(C)C)C(C)C,97.7%
8,CCOC(OCC)c1cnc2nc(NC(C)=O)[nH]c(=O)c2n1,98.7%
9,CC(C)(C)c1cc(C[P+](c2ccccc2)(c2ccccc2)c2ccccc2)cc(C(C)(C)C)c1O,23.2%
10,N#Cc1ccc(-c2ccc(-c3cccs3)o2)cc1F,79.7%
11,CCN(C(=O)CCl)C(C)(C)C(SSSC(c1ccc(Cl)cc1)C(C)(C)N(CC)C(=O)CCl)c1ccc(Cl)cc1 (centres undefined),56.3%
12,N=C(N)c1ccc(-c2ccc(-c3ccco3)o2)cc1F,-40.6% (active)
13,COc1ccc(/C=C/c2nc(NCCCN(C)C)c3ccccc3n2)cc1,86.6%
14,COc1cc2c(cc1OC)-c1cc(OC)c(OC)cc1C(CN(C)C)C2 (centres undefined),78.2% [100 µM]
15,CCCCCCCCN=C(NCCCCCCCC)SCc1cccc2ccccc12,-78.1% (active)
16,N=C(N)c1ccc(-c2ccc(-c3cccs3)s2)cc1F,-66.8% (active)
17,COc1ccc2nc(-c3ccc(-c4noc(-c5ccc(Cl)cc5)n4)cc3)[nH]c2c1,75.8%
18,Cc1cccc2nc3ccccc3c(Nc3ccc(NS(C)(=O)=O)cc3)c12,37.2%
19,CC(C)CCSc1nc(Nc2ccccc2)c(C#N)c(-c2ccc(F)cc2)n1,71.7%
20,COc1cc(OC)cc(-c2ccc(-c3ccc(C(=N)N)s3)s2)c1,-77.4% (active)

row,Compound,growth
1,COc1ccc(-c2ccc(-c3ccc(C(=N)N)s3)s2)cc1,-73.7% (active)
2,C#CCO[C@H]1CC[C@H](OCC#C)[C@@H]2[C@H]1[C@H]1C[C@@H]3[C@@]4(C)CCC[C@@](C)(C(=O)OC)[C@@H]4CC[C@@]23C=C1C(C)C,91.8%
3,COC(=O)[C@H](Cc1cn(C)cn1)NC(=O)[C@H](CC(C)C)NC(=O)Nc1cc(C(F)(F)F)cc(C(F)(F)F)c1,-96.6% [100 µM] (active)
4,O=C1CCCN1C1CCN2CCCc3cccc1c32 (centres undefined),102%
5,O=C(CCCN1CCC(O)(c2ccc(Br)cc2)CC1)c1ccc(F)cc1,49.8%
6,COc1ccc(/C=N/NC(N)=S)c(OC)n1,86.9%
7,CCN1C(=O)N(CC)C2C1N=C(SC)N2/N=C/C=C/c1ccccc1OC (centres undefined),7.58% (active)
8,C/C(=N\Nc1ccc([N+](=O)[O-])cn1)c1ccc(N)cc1,95.1%
9,N/C(=N\O)c1ncc(-c2ccc(C(F)(F)F)cc2)c(NC2CCCCCC2)n1,-62.4% [100 µM] (active)
10,O=[N+]([O-])c1ccc(Sc2nc(Cl)nc(NC3CCCC3)n2)cc1,-92.4% [100 µM] (active)
11,Cc1cc2nc(CN)[nH]c2cc1C,109%
12,ClC1=NC(Cl)C(Cl)=N/C1=N\c1ncn[nH]1 (centres undefined),-71.9% (active)
13,COc1ccc(CNc2c3ccccc3nc3ccccc23)cc1F,11%
14,CCOC(=O)C1C(=O)C=C(c2ccccc2)CC1c1sc(N(C)Cc2ccccc2)nc1Cl (centres undefined),94.3%
15,CCOC(=O)c1cc(C(=O)OCC)c(C)nc1C,102%
16,O=C1OCC2=C1C(c1ccccc1)c1cc3c(cc1N2CCO)CCC3 (centres undefined),14.1%
17,O=C(CC(=O)c1ccccc1F)Nc1ccc([N+](=O)[O-])cc1,87.8%
18,Cc1cc(Nc2c3ccccc3nc3ccccc23)ccc1NS(C)(=O)=O,19.8%
19,COC(=O)CSc1ccc(Cl)cc1,106%
